Only some compounds are listed: those with a hit (about 11% of all), similar ones and a draw of the others.
JMJD2A Tudor – blocks the human JMJD2A Tudor domain; O75164; AlphaScreen JMJD2A-Tudor / H3K4me3 peptide binding; Potency, µM (doses to about 114 µM), without a hit: at the highest dose activity change, negative = inhibition, hits mostly inhibitors; AID 504339; 390,000 tested, 4.4% active; further: on the % scale 0 is the no-effect control and ±100 the full control effect; nearly all actives have a fitted effect of over 50% in size
HP1b binding inh – blocks HP1-beta chromodomain binding to methylated histone tails; AlphaScreen HP1-beta / biotin-H3K9me3 peptide binding; Potency, µM (titrated, usually from 114 µM), for inactives: top-dose activity change, negative = inhibition, hits mostly inhibitors; 390,000 tested, 0.56% active; P83916; further: nearly all actives have a fitted effect of over 70% in size
Target sequence (P83916 whole entry, looked up): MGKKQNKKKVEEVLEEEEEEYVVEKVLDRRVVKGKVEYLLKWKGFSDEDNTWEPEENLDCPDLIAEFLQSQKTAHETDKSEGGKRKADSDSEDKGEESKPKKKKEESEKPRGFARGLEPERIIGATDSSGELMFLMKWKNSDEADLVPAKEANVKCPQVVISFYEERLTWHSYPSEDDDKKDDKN
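Compound inhibition of the preformed complex between 50 nM HP1-beta and 50 nM biotinylated H3K9me3 peptide was read by AlphaScreen. Buffer was PBS pH 7.4 with 0.01% Tween-20. Incubations ran 30 min at room temperature, with 10 ug/mL donor/acceptor beads.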
G9a inh – blocks human histone lysine methyltransferase G9a; G9a H3K9 monomethylation, AlphaScreen, 2 h; Potency, µM (doses to about 102 µM), for inactives: top-dose activity, negative = inhibition, usual class: inhibitors; 350,000 tested, 8.8% active; AID 504332; further: on the % scale 0 is the no-effect control and ±100 the full control effect; nearly all actives have a fitted effect of over 75% in size
Target sequence (Q96KQ7 913-1193 limits assumed): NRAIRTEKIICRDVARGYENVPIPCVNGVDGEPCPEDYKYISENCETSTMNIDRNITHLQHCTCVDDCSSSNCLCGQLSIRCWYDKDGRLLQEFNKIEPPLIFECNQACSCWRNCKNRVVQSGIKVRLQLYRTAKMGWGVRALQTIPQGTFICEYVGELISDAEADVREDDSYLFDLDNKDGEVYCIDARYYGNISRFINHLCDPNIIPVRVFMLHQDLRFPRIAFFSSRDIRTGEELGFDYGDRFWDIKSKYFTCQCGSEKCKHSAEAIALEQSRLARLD
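Signal arises when biotinylated H3K9 peptide, once monomethylated, bridges streptavidin donor and antibody-captured acceptor beads. Enzyme at 20 nM was preincubated 15 min with test compounds; peptide 500 nM and SAM 20 uM then reacted for 2 h.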
BAZ2B block – inhibitors of human BAZ2B bromodomain | AlphaScreen BAZ2B-H3K14Ac peptide displacement | Potency, µM (doses to about 114 µM), without a hit: top-dose activity change, negative = inhibition, most hits filed as inhibitors | AID 504333 | 360,000 tested, 4.4% active | Q9UIF8; further: on the % scale 0 is the no-effect control and ±100 the full control effect; nearly all actives have a fitted effect of over 60% in size
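Complex of BAZ2B and biotin-H3K14Ac (50 nM apiece) forms over 30 min at RT, then faces library compounds up to 110 uM for another 30 min; AlphaScreen beads added, 20 min dark incubation, luminescence read.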
L3MBTL1 inh – L3MBTL1 (human) inhibition; AID 485360; 230,000 tested, 0.66% active; Q9Y468; Potency, µM (titrated, usually from 57.1 µM), for inactives: at the highest dose activity, negative = inhibition, hits mostly inhibitors; AlphaScreen L3MBTL1–H3K9me1 peptide binding; further: on the % scale 0 is the no-effect control and ±100 the full control effect; nearly all actives have a fitted effect of over 60% in size
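Displacement of a biotinylated histone H3(1-15) peptide monomethylated at Lys9 (75 nM) from L3MBTL1 (50 nM) was measured by AlphaScreen after a 30 min room-temperature compound incubation; cefsulodin titration served as intraplate control.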
Starred values were filed as active, the others as inactive; ? = inconclusive; . = not tested or not shown; [ ] = another dose, or the depositor's remark. The call rests on the fitted dose curve; in most records, active means well fitted inhibition curve with a large enough effect; inconclusive means small, poorly fitted or top-dose-only effect; inactive means no such curve, though single readings can be large or run the other way. Potency means the concentration at half of the fitted maximal effect.

SMILES | JMJD2A Tudor | HP1b binding inh | G9a inh | BAZ2B block | L3MBTL1 inh
COCCNC(=O)CSc1cn(CC(=O)N2CCCCCC2)c2ccccc12 | -16% | 11% | 5%[59 µM] | -17% | .
O=C(N/N=C/C(Cl)=C/c1ccc([N+](=O)[O-])cc1)C(=O)Nc1ccccc1C(=O)O | ? | -21% | 35µM* | ? | ?
CCc1ccc(-n2nnc(-c3nc(-c4ccc(C)cc4)no3)c2N)cc1 | -14% | 21% | -9%[59 µM] | -32% | .
CCOC(=O)N1CCc2c(sc3c2c(=O)n(-c2ccc(CC)cc2)c(=O)n3CC(=O)Nc2ccc(C)cc2)C1 | -15% | 15% | -16%[59 µM] | -6% | .
O=C(O)CNc1cccc(-c2nn3c(=O)cc(N4CCNCC4)nc3s2)c1 | -18% | . | . | . | .
COc1ccccc1-c1ccc(SCC(=O)NCCc2ccccc2)nn1 | -11% | 30% | -3% | -8% | 7%
CCC1(C)Cc2sc3c(=O)[nH]c(=S)[nH]c3c2CO1 (stereo not given) | -11%[11.4 µM] | -1% | 3.5µM* | ? | .
Cc1ccc(CC(=O)Nc2ccncc2)cc1 | -23% | 46% | 50µM* | 15% | -21%
Cc1ccc(C)n1-c1ccc(N(C)C)cc1 | 50µM* | ? | 7.1µM* | 25µM* | .
Clc1ccccc1CO/N=C1\CCCc2nonc21 | 55% | 133% | 62%[59 µM] | 120% | 41%
CC(=O)Nc1nc(CC(C)C)cc(-c2ccco2)c1C#N | -5% | 17% | 16µM* | 4% | .
COc1ccc(C)cc1NC(=O)c1ccccc1NS(=O)(=O)c1ccc(Cl)s1 | -12% | 37% | . | -15% | -5%
COc1cccc(-c2nc3c(c(SCc4ccccc4Cl)n2)Cc2c(CO)cnc(C)c2O3)c1 | 7% | 24% | 9%[59 µM] | -13% | .
N#CCCN(C(=O)c1ccc2c(=O)n3c(nc2c1)CCCCC3)c1ccccc1 | ? | 8% | 17% | -3% | .
Cc1cc(Cl)c2ccc3ccccc3c2n1 | 21% | 27% | 25µM* | 58% | 37%
CC1=CC(C)(C)Nc2ccc(OC(=O)CN3C(=O)c4ccccc4C3=O)cc21 | ? | ? | 35µM* | 18µM* | -25%
O=C(CCC(=O)N1CCOc2ccc(Cl)cc21)NCCCN1CCN(c2ccccc2F)CC1 | -19% | 21% | 89µM* | ? | 3%
O=C(NN1C(=O)/C(=C/c2cccnc2)SC1=S)C(c1ccccc1)c1ccccc1 | ? | -11% | ? | -36% | -12%
CCCN(CCC)C(=O)Cn1c(=O)n(Cc2ccc(C(=O)NCCc3ccc(Cl)cc3)cc2)c(=O)c2ccccc21 | -11% | 16% | -2%[59 µM] | 0% | .
COc1cc(N=c2ssnc2Cl)cc(OC)c1OC | ? | 28% | ? | 28µM* | 6%
COc1ccc(NC(=O)CSc2nc3ccccc3n2CC(=O)NCc2ccc(F)cc2)cc1 | -20% | 11% | 18%[59 µM] | -5% | .
COc1ccc(/C=N/Nc2cc(C)nc3ccc(Br)cc23)cc1 | ? | ? | -6%[2.33 µM] | ? | .
COc1ccccc1/C=N/OCC(=O)NCc1ccc2c(c1)OCO2 | -14% | 14% | -36% | 1% | 4%
CCOc1ccc(CN(CCc2ccc3c(c2)OCO3)Cc2cc(OC)c(OC)cc2OC)cc1 | 8.9µM* | 11µM* | 2.8µM* | 28µM* | .
C=Cc1cc(F)c(S(=O)(=O)N2CCN(S(=O)(=O)c3ccc4c(c3)OCCO4)CC2)cc1F | -8% | . | . | . | .
SMILES | JMJD2A Tudor | HP1b binding inh | G9a inh | BAZ2B block | L3MBTL1 inh
CSCCC(=O)Nc1nc(-c2ccccn2)cs1 | 89µM* | 9% | 8.9µM* | 20µM* | .
CCOC(=O)c1cccc(NS(=O)(=O)c2ccc3[nH]c4c(c3c2)CCCC4)c1 | 28µM* | ? | 14µM* | 40µM* | .
Brc1ccc(-c2csc(NNC3=NCCCCC3)n2)cc1 | ? | -22% | 13µM* | 35µM* | -20%
COc1ccc(CC(=O)N(C)CC(=O)Nc2ccccc2SC)cc1 | 28µM* | -6% | -4%[59 µM] | 2% | .
COc1ccc(NC(=O)CNC(c2ccccc2)c2ccccc2)cc1 | 20µM* | ? | . | 79µM* | 3%
CCN=c1scc(C)n1/N=C/c1cc(Br)c(O)c(Br)c1 | ? | ? | 10µM* | 45µM* | -4%
CC(C)(C)c1ccccc1OCCCCCn1ccnc1 | 2.8µM* | ? | ? | 18µM* | -23%[11.4 µM]
COc1ccccc1OCCn1c(=O)n(C)c2ccccc21 | -3% | 35% | 39%[12.7 µM] | -29% | 1%
CCOc1ccc(C(Nc2cccnc2)c2cc(Cl)c3cccnc3c2O)cc1 (stereo not given) | 40µM* | ? | . | 45µM* | ?
CCC(C)(C)n1nnnc1C(c1cc2cc(C)cc(C)c2[nH]c1=O)N1CCN(Cc2ccc3c(c2)OCO3)CC1 (stereo not given) | -15% | 31% | -4%[12.7 µM] | -21% | .
CN1c2ccccc2C(C)(C)C12C=Cc1cc(O)ccc1O2 (stereo not given) | 45µM* | ? | . | 45µM* | -28%
Cc1cc(C)nc(NS(=O)(=O)c2ccc(NC(=O)C3(c4ccccc4)CCCC3)cc2)n1 | -20% | 10% | 56µM* | 0% | 7%
COCCN(C(=O)CSc1nc(-c2ccccc2)cn1N)c1c(N)n(Cc2ccccc2)c(=O)[nH]c1=O | -24% | 33% | 8.9µM* | -2% | -11%
COC(=O)c1ccc(-c2ccc(OC)c(C3C4C=CCC(C)C4C(=O)N3Cc3ccccc3)c2)cc1 (stereo not given) | -25% | 15% | . | . | .
COc1cc2c(cc1OC)C(COc1ccccc1OC)N(C(=O)COc1ccc(Cl)cc1)CC2 (stereo not given) | -32% | 17% | -35%[59 µM] | -23% | .
CCCSc1nc(C)c2cc(C)cc(C)c2n1 | 69% | 162% | 78%[59 µM] | 105% | .
CCN(Cc1ccccc1)C(=O)CN1C(=O)COc2ccc(S(=O)(=O)N3CCOCC3)cc21 | 2% | 49% | -3%[59 µM] | -16% | .
O=C1C(=O)N(Cc2cccnc2)C(c2cccc([N+](=O)[O-])c2)/C1=C(\O)c1ccc2c(c1)OCCO2 (stereo not given) | 56µM* | 43% | ? | -23% | .
COc1cc(OC)cc(-c2nc3ccccc3c(=O)n2OC(=O)c2ccc(Br)cc2)c1 | 20µM* | 8% | ? | ? | 4%
